Laboratory results: PubChem BioAssay (Tox21)
Records with an inconclusive call do not appear. Where a call stands in place of a potency, no number is given. A structure can be active in one record and inactive in another. The source made the active and inactive calls. Calls come from the whole dose curve.

Experiment: qHTS assay to identify small molecule agonists of the AP-1 signaling pathway - cell viability counter screen (AID 1159525); note: nearly all actives have a fitted effect of over 55% in size
Conditions: ME-180 (cervical carcinoma) AP-1-bla cells viability, ATP luminescence, 5 h; series mostly up to 76.8 µM; viability change, negative = cytotoxic: at the top concentration
Excerpt: National Center for Advancing Translational Sciences [NCATS]
NIH Chemical Genomics Center [NCGC]
U.S. Environmental Protection Agency [EPA]
National Institutes of Environmental Health Sciences [NIEHS]
National Toxicology Program [NTP]
U.S. Food and Drug Administration [FDA]
Activator protein-1 (AP-1), a transcription factor, plays an important role in tumor genesis by regulating genes involved in cell proliferation, differentiation, apoptosis, and angiogenesis. AP-1 activity is induced by a complex network of signaling pathways that involves extracellular signals, such as growth factors. The AP-1 protein complex formed from c-Fos and c-Jun binding to the AP-1 response element results in transcriptional activation of genes containing such elements within their promoter.
Low molecular weight molecules have been discovered and developed to modulate various components of these signaling pathways, for example, MAP kinase inhibitors. However, many points of pathway modulation remain untested due to the lack of chemical probes making this signaling locus of general interest.
Using a beta-lactamase reporter-gene under control of the AP-1 response element, a cell-based assay [CellSensor(TM) AP-1-bla ME-180 developed by Invitrogen Corp.] was used to measure EGF-induced signaling. The Tox21 10K library compounds were measured for their ability to positively modulate the action of EC50 EGF on reporter gene activity. Compounds were screened in a 15-pt titration series in 1536-well format. The cytotoxicity of the Tox21 compound library against this cell line was tested in parallel by measuring the intra cellular ATP content in the same wells.
Tox21 Assay Protocol Summary:
2500 cells/5uL in Opti-MEM medium containing 0.5% dialyzed FBS, 0.1 mM NEAA, 1 mM sodium pyruvate and 10 mM HEPES was dispensed into 1536-well black wall/clear bottom plates using a Multidrop dispenser and cells were cultured at 37 degrees Celsius overnight. Next day 23 nL of compounds dissolved in DMSO, positive controls or DMSO were delivered to each well using a pin tool. The plates were incubated at 37 degrees Celsius for 5 hours. 1 uL of LiveBLAzerTM B/G FRET substrate (Solution A+B+C+D) was added to each well using a Flying Reagent Dispenser. After incubated at room temperature for 2.5 hours the plates were measured on an EnVision plate reader at Excitation 405nm, Emission1=460nm and Emission 2=530nm. The %Activity was determined from the ratio of 460nm/530nm.
After the plates were read for Beta-Lactamase assay on Envision; 3 ul Cell Titer Glo (Promega) was added to measure the cytotoxicity and the plates were then incubated at RT in dark for 30 min. The luminescence was read on ViewLux (Perkin Elmer, Shelton, CT) using 6 sec exposure. ViewLux data was expressed as relative luminescence units.
For primary data analysis, raw plate reads for each titration point were first normalized relative to […] EGF control (100%) and DMSO only wells (basal, 0%).
For primary data analysis for viability assay, raw plate reads for each titration point were first normalized Tetra n-octyl ammonium bromide control (-100%) and DMSO (control, 100%).
Potency is the fitted concentration of half-maximal effect.

| SMILES | Potency | viability change, negative = cytotoxic |
| --- | --- | --- |
| COC(=O)NC(=S)Nc1ccccc1NC(=S)NC(=O)OC | inactive | – |
| Clc1cccc(Cl)c1Cl | inactive | – |
| C#CC(C)(C)NC(=O)c1cc(Cl)cc(Cl)c1 | inactive | – |
| O=S(=O)(c1ccc(O)cc1)c1ccc(O)cc1 | – | 0.733% (inactive) |
| CC(C)OC(=O)Nc1cccc(Cl)c1 | inactive | – |
| CCCN(CCC)N=O | inactive | – |
| CCCCOC(=O)c1ccccc1C(=O)OCCCC | inactive | – |
| Cc1ccccc1O | inactive | – |
| ClCCBr | inactive | – |
| [O-][Cl+2]([O-])O | – | -5.1% (inactive) |
| COCCl | inactive | – |
| CCOP(=S)(OCC)SCCSCC | inactive | – |
| CCC12COCN1COC2 | inactive | – |
| Nc1ccc(Br)cc1 | inactive | – |
| Oc1ccccc1Cl | inactive | – |
| CCCCCOC(=O)c1ccccc1C(=O)OCCCCC | inactive | – |
| C=C(C)CCl | inactive | – |
| CCOP(=S)(OCC)Oc1cnc2ccccc2n1 | inactive | – |
| O=[N+]([O-])c1ccc(Oc2ccc(Cl)cc2Cl)cc1 | inactive | – |
| CC(=O)C=C(C)C | inactive | – |

| SMILES | Potency | viability change, negative = cytotoxic |
| --- | --- | --- |
| COC(=O)c1ccccc1C(=O)OC | inactive | – |
| CCCCN(CC)C(=O)SCCC | inactive | – |
| CCC[N+](=O)[O-] | 15.2 µM (active) and inactive | – |
| CN1C(=O)CN=C(c2ccccc2)c2cc(Cl)ccc21 | inactive | – |
| Cc1cc(-c2cc(C)c(N)c(C)c2)cc(C)c1N | inactive | – |
| CCNc1nc(NC(C)C)nc(SC)n1 | inactive | – |
| CN(N=O)c1ccccc1 | inactive | – |
| O=c1n(Cl)c(=O)n(Cl)c(=O)n1Cl | inactive | – |
| Clc1ccc(Cl)cc1 | inactive | – |
| CC(C)C1(C)N=C(c2nc3ccccc3cc2C(=O)O)NC1=O (stereo not given) | inactive | – |
| Nc1c(Cl)c(Cl)nc(C(=O)O)c1Cl | inactive | – |
| O=c1[nH]c(=O)[nH]c(=O)[nH]1 | inactive | – |
| CCCC1COC(Cn2cncn2)(c2ccc(Cl)cc2Cl)O1 (stereo not given) | inactive | – |
| Cc1ccc([N+](=O)[O-])cc1C | inactive | – |
| CC(C)(C)C(O)(CCc1ccc(Cl)cc1)Cn1cncn1 (stereo not given) | inactive | – |
| Cc1cccc([N+](=O)[O-])c1 | inactive | – |
| CC(NC(C)(C)C)C(=O)c1cccc(Cl)c1 (stereo not given) | inactive | – |
| CC(C)(Cl)Cl | inactive | – |
| O=NN1CCCCCCC1 | inactive | – |
| BrCCBr | inactive | – |
